According to the supplement of paper PMC11732987, “Enantioselective OTUD7B fragment discovery through chemoproteomics screening and high-throughput optimisation” (Communications Chemistry, 2025):

Key:
Experiment in all cases: log2 ratio of Biotin-Ahx-Ub-VS probe labelling (fragment/DMSO); higher = less target engagement (more negative = stronger competition), active = hit call of the paper (q ≤ 0.05, log2 ratio ≤ -1)
Conditions in all cases: compound concentration: 200 uM; treatment time: 3 h
[1] = target: USP34 (UniProt Q70CQ2)
Chain of USP34 (Q70CQ2 whole entry, the tested form may be a part): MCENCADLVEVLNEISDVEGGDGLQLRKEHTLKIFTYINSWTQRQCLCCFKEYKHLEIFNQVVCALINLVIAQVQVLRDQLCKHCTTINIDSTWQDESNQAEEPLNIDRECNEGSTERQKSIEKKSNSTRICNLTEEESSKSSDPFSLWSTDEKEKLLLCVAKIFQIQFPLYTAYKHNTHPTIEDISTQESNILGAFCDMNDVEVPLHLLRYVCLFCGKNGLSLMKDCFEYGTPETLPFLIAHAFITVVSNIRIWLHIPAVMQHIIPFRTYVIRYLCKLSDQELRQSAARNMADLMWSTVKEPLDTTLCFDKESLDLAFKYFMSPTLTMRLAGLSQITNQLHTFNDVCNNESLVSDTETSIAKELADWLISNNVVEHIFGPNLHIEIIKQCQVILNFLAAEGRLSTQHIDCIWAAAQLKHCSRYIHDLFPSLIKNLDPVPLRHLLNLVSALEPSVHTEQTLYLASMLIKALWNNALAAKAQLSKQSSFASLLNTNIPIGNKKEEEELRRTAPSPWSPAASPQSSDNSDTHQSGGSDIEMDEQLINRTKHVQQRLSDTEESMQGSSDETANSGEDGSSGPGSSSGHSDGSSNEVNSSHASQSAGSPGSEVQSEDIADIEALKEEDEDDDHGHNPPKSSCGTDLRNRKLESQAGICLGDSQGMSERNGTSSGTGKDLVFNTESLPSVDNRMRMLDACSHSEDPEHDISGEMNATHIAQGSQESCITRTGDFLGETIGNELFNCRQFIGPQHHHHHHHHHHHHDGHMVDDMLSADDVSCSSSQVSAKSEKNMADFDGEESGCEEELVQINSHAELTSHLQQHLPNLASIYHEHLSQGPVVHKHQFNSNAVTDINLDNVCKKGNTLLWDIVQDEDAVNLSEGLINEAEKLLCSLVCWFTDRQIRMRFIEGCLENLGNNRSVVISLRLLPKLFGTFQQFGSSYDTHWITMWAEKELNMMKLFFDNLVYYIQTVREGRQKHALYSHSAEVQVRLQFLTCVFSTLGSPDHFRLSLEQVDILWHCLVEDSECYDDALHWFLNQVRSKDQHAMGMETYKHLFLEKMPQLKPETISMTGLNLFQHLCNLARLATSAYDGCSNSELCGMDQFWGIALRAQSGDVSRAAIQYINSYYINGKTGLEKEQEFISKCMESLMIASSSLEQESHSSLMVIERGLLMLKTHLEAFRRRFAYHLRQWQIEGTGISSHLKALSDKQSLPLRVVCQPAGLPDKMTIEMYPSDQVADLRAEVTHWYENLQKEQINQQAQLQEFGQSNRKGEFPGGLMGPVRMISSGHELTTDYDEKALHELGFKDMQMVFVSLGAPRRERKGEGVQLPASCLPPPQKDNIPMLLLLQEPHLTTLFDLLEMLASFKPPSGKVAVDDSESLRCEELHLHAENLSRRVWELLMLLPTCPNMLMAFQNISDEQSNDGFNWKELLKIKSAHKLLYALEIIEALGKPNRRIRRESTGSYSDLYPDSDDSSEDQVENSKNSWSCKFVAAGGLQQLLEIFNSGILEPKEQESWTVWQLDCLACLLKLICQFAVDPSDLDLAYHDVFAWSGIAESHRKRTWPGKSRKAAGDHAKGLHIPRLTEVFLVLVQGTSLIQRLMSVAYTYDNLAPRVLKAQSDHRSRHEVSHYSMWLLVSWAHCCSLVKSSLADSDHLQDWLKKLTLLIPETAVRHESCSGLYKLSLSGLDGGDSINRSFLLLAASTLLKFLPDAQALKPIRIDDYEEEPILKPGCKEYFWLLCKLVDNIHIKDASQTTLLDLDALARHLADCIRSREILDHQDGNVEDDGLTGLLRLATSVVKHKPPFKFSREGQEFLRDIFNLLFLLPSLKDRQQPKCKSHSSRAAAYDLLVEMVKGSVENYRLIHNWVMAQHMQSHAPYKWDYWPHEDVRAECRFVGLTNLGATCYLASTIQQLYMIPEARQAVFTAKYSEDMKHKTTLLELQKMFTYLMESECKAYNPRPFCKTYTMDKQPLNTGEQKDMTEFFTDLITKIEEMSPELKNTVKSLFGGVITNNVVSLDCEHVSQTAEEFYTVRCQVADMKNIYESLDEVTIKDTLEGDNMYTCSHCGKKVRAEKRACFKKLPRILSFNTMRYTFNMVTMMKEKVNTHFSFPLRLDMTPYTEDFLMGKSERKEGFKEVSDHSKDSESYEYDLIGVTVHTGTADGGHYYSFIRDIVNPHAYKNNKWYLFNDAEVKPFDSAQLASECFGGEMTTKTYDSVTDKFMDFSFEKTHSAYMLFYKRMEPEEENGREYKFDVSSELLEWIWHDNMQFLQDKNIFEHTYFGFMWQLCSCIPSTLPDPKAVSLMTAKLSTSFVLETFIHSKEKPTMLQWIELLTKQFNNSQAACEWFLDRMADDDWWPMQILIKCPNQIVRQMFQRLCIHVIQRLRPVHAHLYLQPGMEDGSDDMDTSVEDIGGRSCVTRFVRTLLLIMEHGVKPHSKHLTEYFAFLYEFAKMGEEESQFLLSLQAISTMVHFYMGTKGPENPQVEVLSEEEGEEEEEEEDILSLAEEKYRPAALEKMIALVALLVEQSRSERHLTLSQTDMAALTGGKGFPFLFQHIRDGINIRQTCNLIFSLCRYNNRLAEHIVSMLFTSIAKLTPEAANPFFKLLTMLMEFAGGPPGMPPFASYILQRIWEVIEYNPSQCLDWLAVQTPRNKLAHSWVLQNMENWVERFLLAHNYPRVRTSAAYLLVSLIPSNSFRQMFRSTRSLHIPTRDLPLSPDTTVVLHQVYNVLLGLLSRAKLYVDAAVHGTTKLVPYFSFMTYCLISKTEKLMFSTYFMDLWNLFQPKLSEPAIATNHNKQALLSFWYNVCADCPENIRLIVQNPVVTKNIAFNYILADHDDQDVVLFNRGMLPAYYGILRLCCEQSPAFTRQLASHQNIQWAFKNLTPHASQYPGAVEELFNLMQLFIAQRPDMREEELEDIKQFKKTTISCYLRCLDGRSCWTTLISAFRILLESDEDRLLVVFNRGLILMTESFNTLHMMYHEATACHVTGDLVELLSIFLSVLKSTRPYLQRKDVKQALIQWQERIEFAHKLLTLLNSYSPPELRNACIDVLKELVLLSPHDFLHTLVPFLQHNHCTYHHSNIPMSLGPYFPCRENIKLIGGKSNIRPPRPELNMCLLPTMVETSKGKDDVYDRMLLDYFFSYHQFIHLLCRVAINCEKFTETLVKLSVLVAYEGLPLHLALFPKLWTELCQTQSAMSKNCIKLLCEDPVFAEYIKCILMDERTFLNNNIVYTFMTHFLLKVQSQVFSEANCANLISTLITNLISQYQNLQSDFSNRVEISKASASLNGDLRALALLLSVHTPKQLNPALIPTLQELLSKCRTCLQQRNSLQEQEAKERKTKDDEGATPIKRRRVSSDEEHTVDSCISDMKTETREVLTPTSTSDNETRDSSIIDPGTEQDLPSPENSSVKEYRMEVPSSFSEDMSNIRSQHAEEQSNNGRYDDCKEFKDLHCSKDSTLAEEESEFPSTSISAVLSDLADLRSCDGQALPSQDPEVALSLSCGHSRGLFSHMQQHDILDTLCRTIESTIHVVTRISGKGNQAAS
In short: (§1)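 Average log2 ratios of fragment over vehicle were obtained by unpaired t-test from global-median-normalised Spectronaut label-free quantities. Proteins with ≥2 unique peptides were included. HEK293T lysate (495 µg per sample) was treated in triplicate with fragment at 200 µM or vehicle for 3 h, then with Biotin-Ahx-Ub-VS at 0.5 µM final for 1 h, and labelled DUBs were NeutrAvidin-enriched and run by diaPASEF LC-MS/MS.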

[2] = target: T1, USP36 (UniProt Q9P275)
T1 sequence (whole entry): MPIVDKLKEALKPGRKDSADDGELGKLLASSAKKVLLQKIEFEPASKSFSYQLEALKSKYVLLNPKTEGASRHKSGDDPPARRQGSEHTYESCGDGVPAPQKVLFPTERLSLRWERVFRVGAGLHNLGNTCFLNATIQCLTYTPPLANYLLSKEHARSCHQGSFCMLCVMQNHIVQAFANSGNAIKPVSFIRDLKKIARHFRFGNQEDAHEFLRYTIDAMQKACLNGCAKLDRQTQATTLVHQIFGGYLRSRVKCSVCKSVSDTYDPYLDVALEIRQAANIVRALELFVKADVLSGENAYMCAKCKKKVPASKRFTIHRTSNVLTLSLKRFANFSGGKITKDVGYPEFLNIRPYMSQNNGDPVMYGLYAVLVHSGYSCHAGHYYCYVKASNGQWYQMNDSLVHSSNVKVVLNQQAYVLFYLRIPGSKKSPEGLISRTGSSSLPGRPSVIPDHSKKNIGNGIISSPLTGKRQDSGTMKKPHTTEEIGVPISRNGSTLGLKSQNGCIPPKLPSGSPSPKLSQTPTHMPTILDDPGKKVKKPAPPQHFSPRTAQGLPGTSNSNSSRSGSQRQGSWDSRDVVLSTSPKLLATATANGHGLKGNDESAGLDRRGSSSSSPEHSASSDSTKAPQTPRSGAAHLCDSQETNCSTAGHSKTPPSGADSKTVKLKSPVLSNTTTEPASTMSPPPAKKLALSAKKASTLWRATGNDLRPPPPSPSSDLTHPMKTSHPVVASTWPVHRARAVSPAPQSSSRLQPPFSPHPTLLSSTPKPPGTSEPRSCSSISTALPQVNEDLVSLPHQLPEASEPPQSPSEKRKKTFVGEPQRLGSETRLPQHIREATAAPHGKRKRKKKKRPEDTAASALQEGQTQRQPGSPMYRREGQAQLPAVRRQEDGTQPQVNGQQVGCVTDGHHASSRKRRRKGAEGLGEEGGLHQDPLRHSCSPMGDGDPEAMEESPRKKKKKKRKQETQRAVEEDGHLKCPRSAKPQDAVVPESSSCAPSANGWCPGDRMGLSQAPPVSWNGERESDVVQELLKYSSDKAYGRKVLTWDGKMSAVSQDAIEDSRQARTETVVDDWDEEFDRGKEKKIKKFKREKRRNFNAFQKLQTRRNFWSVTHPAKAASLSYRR
In short: as §1

[3] = target: T2, USP38 (UniProt Q8NB14)
T2 sequence (whole entry): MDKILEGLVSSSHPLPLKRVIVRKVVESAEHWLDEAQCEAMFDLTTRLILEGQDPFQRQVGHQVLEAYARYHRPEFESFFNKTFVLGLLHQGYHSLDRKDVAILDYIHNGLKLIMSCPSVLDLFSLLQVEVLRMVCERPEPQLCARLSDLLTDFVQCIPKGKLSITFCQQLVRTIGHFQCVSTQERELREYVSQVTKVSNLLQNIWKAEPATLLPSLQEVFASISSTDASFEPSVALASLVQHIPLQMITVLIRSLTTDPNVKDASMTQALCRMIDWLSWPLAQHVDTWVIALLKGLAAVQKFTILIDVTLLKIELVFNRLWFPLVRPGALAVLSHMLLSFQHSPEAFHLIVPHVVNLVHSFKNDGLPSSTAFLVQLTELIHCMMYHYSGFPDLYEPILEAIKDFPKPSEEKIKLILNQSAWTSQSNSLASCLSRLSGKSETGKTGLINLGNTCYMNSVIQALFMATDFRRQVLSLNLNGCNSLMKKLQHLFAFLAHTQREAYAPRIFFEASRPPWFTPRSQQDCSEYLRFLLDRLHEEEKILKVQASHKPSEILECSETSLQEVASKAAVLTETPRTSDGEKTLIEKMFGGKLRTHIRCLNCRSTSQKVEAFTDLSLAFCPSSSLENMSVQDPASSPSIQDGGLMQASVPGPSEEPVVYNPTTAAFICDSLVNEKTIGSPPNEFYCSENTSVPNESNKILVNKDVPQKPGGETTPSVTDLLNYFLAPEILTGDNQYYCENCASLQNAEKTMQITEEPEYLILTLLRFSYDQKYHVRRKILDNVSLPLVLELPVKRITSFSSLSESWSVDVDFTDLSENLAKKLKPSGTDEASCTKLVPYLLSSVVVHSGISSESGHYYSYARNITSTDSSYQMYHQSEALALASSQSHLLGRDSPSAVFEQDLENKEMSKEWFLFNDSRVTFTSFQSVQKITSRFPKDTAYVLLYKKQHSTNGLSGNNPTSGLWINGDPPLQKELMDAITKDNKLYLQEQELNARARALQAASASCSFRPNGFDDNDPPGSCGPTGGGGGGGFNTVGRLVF
In short: as §1

[4] = target: T3, USP39 (UniProt Q53GS9)
T3 sequence (whole entry): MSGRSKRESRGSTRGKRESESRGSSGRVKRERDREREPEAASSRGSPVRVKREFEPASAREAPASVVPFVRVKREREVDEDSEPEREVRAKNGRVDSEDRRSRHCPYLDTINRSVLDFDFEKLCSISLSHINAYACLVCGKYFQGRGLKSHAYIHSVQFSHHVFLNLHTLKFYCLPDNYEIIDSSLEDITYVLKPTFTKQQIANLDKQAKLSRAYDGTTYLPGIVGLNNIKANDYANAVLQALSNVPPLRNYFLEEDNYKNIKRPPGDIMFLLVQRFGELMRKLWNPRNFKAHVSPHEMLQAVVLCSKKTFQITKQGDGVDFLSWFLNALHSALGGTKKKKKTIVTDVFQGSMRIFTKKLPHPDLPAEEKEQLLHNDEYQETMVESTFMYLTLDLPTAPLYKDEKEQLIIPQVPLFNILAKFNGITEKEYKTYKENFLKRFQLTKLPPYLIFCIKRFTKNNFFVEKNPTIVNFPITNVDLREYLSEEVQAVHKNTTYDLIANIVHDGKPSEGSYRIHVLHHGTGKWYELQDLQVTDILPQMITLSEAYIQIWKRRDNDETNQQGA
In short: as §1

[5] = target: T4, USP4 (UniProt Q13107)
T4 sequence (whole entry): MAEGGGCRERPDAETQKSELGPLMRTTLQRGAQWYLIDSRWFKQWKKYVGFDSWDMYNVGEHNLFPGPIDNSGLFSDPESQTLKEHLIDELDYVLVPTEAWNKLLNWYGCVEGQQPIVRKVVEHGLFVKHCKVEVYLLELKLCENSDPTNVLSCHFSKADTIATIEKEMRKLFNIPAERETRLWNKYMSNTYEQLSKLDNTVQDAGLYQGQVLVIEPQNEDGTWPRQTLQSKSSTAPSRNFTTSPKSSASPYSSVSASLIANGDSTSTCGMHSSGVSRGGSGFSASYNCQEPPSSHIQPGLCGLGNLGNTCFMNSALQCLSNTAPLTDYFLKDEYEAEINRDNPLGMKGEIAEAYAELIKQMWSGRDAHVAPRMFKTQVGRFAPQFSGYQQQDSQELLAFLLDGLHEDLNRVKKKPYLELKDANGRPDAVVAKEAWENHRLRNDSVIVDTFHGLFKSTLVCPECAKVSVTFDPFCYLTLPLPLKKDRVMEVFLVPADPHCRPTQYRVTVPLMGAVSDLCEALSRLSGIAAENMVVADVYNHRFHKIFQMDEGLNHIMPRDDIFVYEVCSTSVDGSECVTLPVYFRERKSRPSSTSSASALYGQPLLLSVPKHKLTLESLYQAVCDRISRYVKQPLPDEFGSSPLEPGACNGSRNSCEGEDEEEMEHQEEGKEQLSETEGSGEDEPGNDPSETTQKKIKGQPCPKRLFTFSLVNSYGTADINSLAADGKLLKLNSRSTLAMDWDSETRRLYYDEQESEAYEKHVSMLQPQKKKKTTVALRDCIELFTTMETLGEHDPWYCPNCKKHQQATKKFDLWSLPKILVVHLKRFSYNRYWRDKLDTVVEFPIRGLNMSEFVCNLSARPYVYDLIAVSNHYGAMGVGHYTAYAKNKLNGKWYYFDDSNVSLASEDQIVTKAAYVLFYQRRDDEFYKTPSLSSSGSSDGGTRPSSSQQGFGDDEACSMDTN
In short: as §1

Measured: log2 ratio of Biotin-Ahx-Ub-VS probe labelling

Cc1ccccc1OCC(=O)N1CCN(C(=O)CCl)CC1
inactive: [1] -0.131 | [2] -0.102 | [3] -0.159 | [4] 0.114 | [5] -0.0294
